Measurements published in PubChem BioAssay (NCATS).
Inconclusive results are not listed. Unmarked numbers belong to inactive results. Active and inactive are the calls of the source. Calls follow the shape of the dose curve; as a rule, active = well fitted cell-killing curve with a large enough effect; inconclusive = small, poorly fitted or top-dose-only effect; inactive = flat fitted curve, though single readings scatter.

Assay: qHTS of pediatric cancer cell lines to identify multiple opportunities for drug repurposing: Confirmatory screen for A673 cells (AID 1347110);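 also: cells exposed to compound for 48 h before the viability read; nearly all actives have a fitted effect of over 65% in size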;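 as to activity change, negative = cytotoxicity: plate controls were DMSO neutral control for no effect and bortezomib positive control for full effect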
Settings: A673 Ewing sarcoma cell viability; series mostly up to 45.9 µM; activity change, negative = cytotoxicity: at the top concentration
Outline: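 A673 cells seeded at 500-1,000 cells/well, rested 5 h, then dosed; primary MIPE 11-point (0.78 nM to 46 µM), NPC (0.59 nM to 46 µM); confirmatory 11-point. CellTiter-Glo luminescence after 48 h.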
Potency is read from the fitted curve at half-maximal effect.

Structure (SMILES)	Potency	activity change, negative = cytotoxicity
S=C(SSC(=S)N1CCCCC1)N1CCCCC1	10.4 µM (active)	–
COC1=CC(C)=C[C@@H](C)[C@@H](O)[C@@H](C)CC(C)=CC=C[C@H](OC)[C@H]([C@@H](C)[C@@H](O)[C@H](C)[C@@]2(O)C[C@@H](O)[C@H](C)[C@@H](C(C)C)O2)OC1=O	–	23.1%
COc1cc([C@@H]2c3cc4c(cc3[C@@H](O)C3COC(=O)C32)OCO4)cc(OC)c1O (stereo partly specified)	0.522 µM (active)	–
O=C(O)COc1nc(Cl)c(Cl)cc1Cl	2.18 µM (active)	–
COc1ccc(C(=O)c2c(C)n(CCN3CCOCC3)c3cc(I)ccc23)cc1	26.1 µM (active)	–
Cc1c(N)nc([C@H](CC(N)=O)NC[C@@H](N)C(N)=O)nc1C(=O)N[C@H](C(=O)N[C@@H](C)[C@H](O)[C@@H](C)C(=O)N[C@@H](C(=O)NCCc1nc(-c2nc(C(=O)NCCC[S+](C)C)cs2)cs1)[C@@H](C)O)C(O[C@H]1O[C@H](CO)[C@H](O)[C@@H](O)[C@@H]1O[C@H]1O[C@H](CO)[C@@H](O)[C@H](OC(N)=O)[C@H]1O)c1cnc[nH]1 (stereo partly specified)	9.27 µM (active)	–
